The results in this text go back to PubChem BioAssay AID1259343 (VanderVen Lab, College of Veterinary Medicine, Cornell …, 2017).

What is called inhibition is the drop in the measured response relative to a control, in per cent.

Structures are written as SMILES. Screen size: about 6,200 compounds; about 2,900 (47%) were called active. Cut-off read from the data, not from the text of the source: active = inhibition above about 50%; inactive = the rest. So high a share suggests a set chosen from earlier hits. This is one part of the list.

This assay is described as follows: Mycobacterium tuberculosis growth inhibition, primary screen (AID 1259343). The settings on record: inhibition: at 10 µM, active compounds read high; outcome: 10 uM.
In the case of `CC1(C)C2CCC1(C)C(NC(=O)COc1ccccc1Cl)C2` (stereo unspecified), the inhibition is 91.4% (active).

On to `CCOc1ccc(NC(=O)c2nc(C)n(-c3ccc(Cl)cc3)n2)cc1`, for which the inhibition was 94.3% (active).

As to `CCCn1nnnc1NCc1cccn1C`, the inhibition was 1.45% (inactive).

Consider `C=CCc1ccc(OCCOc2ccc(F)cc2)c(OC)c1`, for which the inhibition is -4.29% (inactive).

Turning to `c1ccc(-c2cc(NC3CCCC3)nc3ccccc23)cc1`, the inhibition was 67.7% (active).

Take `CN(Cc1ccc(Cl)s1)S(=O)(=O)c1ccc(Cl)cc1`: the inhibition is 73.6% (active).

Regarding `O=C(Nc1ccsc1C(=O)O)c1ccc(Br)cc1`, the inhibition was 82.5% (active).

Take `Cc1cc(=O)[nH]c(-n2nc(C)cc2NC(=O)C23CC4CC(CC(C4)C2)C3)n1`: the inhibition was 99.3% (active).

Turning to `COc1ccccc1CN(C(=O)Nc1ccccc1Cl)C1CC1`, the inhibition was 78.5% (active).

`O=C(Nc1ccc(-c2cscn2)cc1)C1CCCN(C(=O)c2cccs2)C1` (stereo unspecified): the inhibition is 58.2% (active).

Regarding `O=C(Nc1cccc2cccnc12)N1CCCC1C1CCCC1` (stereo unspecified), the inhibition was 27.2% (inactive).

With `Cc1cnc(C(=O)NCc2ccc3c(c2)OCO3)cn1`, the inhibition was 63.5% (active).

For `Oc1c(-c2ccccn2)sc2ccccc12`, the inhibition was 90.9% (active).

As for `CCc1c(C)nc(-n2nc(C)cc2NC(=O)c2cc(C(F)(F)F)cc(C(F)(F)F)c2)[nH]c1=O`, the inhibition is -3.31% (inactive).

For the molecule `O=S(=O)(Nc1nc2ccccc2nc1OCC(F)(F)F)c1cccs1`, the inhibition is 71.9% (active).

Turning to `c1ccc(Sc2c(-c3ccccc3)nc3sccn23)cc1`, the inhibition was 34.5% (inactive).

`CCC(C)C(=O)Nc1ccc(Cl)c2cccnc12` (stereo unspecified): the inhibition was -29.8% (inactive).

In the case of `Nc1ccc(-n2cccc2C(=O)O)cc1`, the inhibition was 93.6% (active).

For the molecule `O=c1c2cc(-c3cccs3)nn2ccn1Cc1nc(-c2ccccc2)no1`, the inhibition is 4.57% (inactive).

Regarding `O=C(N=C1N=C2C=CC(Br)=CN2Cc2ccccc21)c1ccccn1`, the inhibition was 10.5% (inactive).

`Cc1nc(-n2nc(-c3cccs3)cc2NC(=O)c2ccccc2F)[nH]c(=O)c1C`: the inhibition is 83.2% (active).

Consider `CCc1cnc(C)nc1N1CCCC(C(=O)c2ccc(C(F)(F)F)cc2)C1` (stereo unspecified), for which the inhibition was 51.3% (active).

Consider `CCOc1ccc(Oc2ccc(S(=O)(=O)NC(C)CC#N)cc2)cc1` (stereo unspecified), for which the inhibition is 39.1% (inactive).

Turning to `O=C1OC(c2ccc(Cl)cc2)=NC1=Cc1ccc2c(c1)OCO2`, the inhibition was 15.6% (inactive).

Turning to `S=C(NC1Cc2ccccc2C1)N1CCCC1`, the inhibition is 14.2% (inactive).

In the case of `O=C(Nc1nc(-c2ccc(Cl)cc2)cs1)C1CC(=O)N(C2CC2)C1` (stereo unspecified), the inhibition is 21.7% (inactive).

`C=Cc1ccc(C(=O)N2CCCC(Nc3ccc(F)cc3)C2)cc1` (stereo unspecified): the inhibition was 75.9% (active).

`Cc1cc(C)n(-c2nc3c(c(=O)n2CC(=O)NC2CCCC2)CCCC3)n1`: the inhibition was 88.4% (active).

In the case of `CC1(C)C(C=C(Cl)Cl)C1C(=O)OCc1cccc(Oc2ccccc2)c1` (stereo unspecified), the inhibition is -12.7% (inactive).

For `CCc1cc(=O)[nH]c(-n2nc(C)cc2NC(=O)c2ccc(Br)o2)n1`, the inhibition was 101% (active).

Take `O=c1cc(CSc2ccc(Cl)cc2)nc2nc[nH]n12`: the inhibition was 30% (inactive).

With `Cc1ccc(NC(=O)c2csc(NS(=O)(=O)c3cccs3)n2)cc1F`, the inhibition is 28.6% (inactive).

With `CS(=O)c1nncn1CC#Cc1ccc(C(F)(F)F)cc1` (stereo unspecified), the inhibition was 37% (inactive).

For `COc1ccc(N2CN=C3SCC(=O)N3C2)cc1`, the inhibition was 95.9% (active).

With `S=C(c1ccc(-c2ccc(Cl)c(Cl)c2)o1)N1CCOCC1`, the inhibition was 19.5% (inactive).

As for `FC(F)(F)c1cnc(NCc2ccc3c(c2)OCCO3)c(Cl)c1`, the inhibition is 25.7% (inactive).

Take `Nc1nc(-c2ccc(I)cc2)cs1`: the inhibition entry was “inactive”.

For the molecule `Cc1cccc(CC(=O)N(C)CC2Cc3ccccc3O2)c1` (stereo unspecified), the inhibition is 21% (inactive).

As for `COc1ccc(NCC(=O)NCC(F)(F)F)cc1Cl`, the inhibition is 95.5% (active).

Regarding `CC(Cc1ccccc1Cl)NC(=O)c1ccccn1` (stereo unspecified), the inhibition is 70.5% (active).

Regarding `Fc1ccc(OCc2nnc(-c3ccc(Br)cc3)o2)cc1`, the inhibition is -26.1% (inactive).

For the molecule `COc1ccc(CC(=O)Nc2cc(-c3cccs3)nn2-c2nc(C)c(C)c(=O)[nH]2)cc1`, the inhibition is 99.9% (active).

Regarding `O=C(NCCc1ccc(F)cc1)C1Cc2ccccc2O1` (stereo unspecified), the inhibition was 70.3% (active).

For `Cc1ccc(CSc2nc(=O)n3ccc(C)cc3n2)cc1`, the inhibition was 24.5% (inactive).

Turning to `Cc1ccc(CNC(=O)c2c(O)nc3sccn3c2=O)cc1`, the inhibition was 74.4% (active).

With `Cc1cc(Cc2c(O)nc(N)[nH]c2=O)ccc1OC(C)C`, the inhibition was 36.4% (inactive).

Consider `COc1ccc2c(c1)CCC1C2CC[C@@]2(C)C1CC[C@@H]2O` (stereo partly specified), for which the inhibition was 46% (inactive).

Take `CC(NC(=O)c1ccc(Br)o1)C12CC3CC(CC(C3)C1)C2` (stereo unspecified): the inhibition was 0.12% (inactive).

For the molecule `N#CCOc1ccc(NC(=O)CCOc2ccc(F)cc2Cl)cc1`, the inhibition was 81.4% (active).

Regarding `O=[N+]([O-])c1ccc(C2SCCS2)cc1`, the inhibition was -11.2% (inactive).

`c1ccc(-c2ccc(-c3nccn3CCn3ccnc3)s2)cc1`: the inhibition is -34.9% (inactive).

Regarding `CN(Cc1ccc(C(N)=O)cc1)Cc1ccccc1Br`, the inhibition is 17.4% (inactive).

Turning to `O=S(=O)(/C=C/c1ccccc1)Nc1ccc(Cl)cc1F`, the inhibition is 81.5% (active).

Consider `CC(NC(=O)C1CC(c2cccc(F)c2)=NO1)c1ccc(F)cc1F` (stereo unspecified), for which the inhibition was 84.1% (active).

For the molecule `O=C(N/N=C1/CCSc2c(F)cccc21)c1ccccc1`, the inhibition is 38% (inactive).

Take `Fc1ccccc1-c1nnc(SCc2ccccc2Br)o1`: the inhibition was 1.69% (inactive).

For `Cn1nnnc1SCc1ccc(Cl)c(Cl)c1`, the inhibition is 37.6% (inactive).

For `Cc1ccccc1N1CCN(Cc2ccc(C#CCO)s2)C(C)C1` (stereo unspecified), the inhibition is 76.9% (active).

Consider `Cc1cc(C)cc(-c2n[nH]c(=S)o2)c1`, for which the inhibition was 101% (active).

As to `CC(Cc1cnccn1)NC(=O)CCc1nnc(CCC2CCCCC2)o1` (stereo unspecified), the inhibition is 33.8% (inactive).

For `CCc1c(C)nc(-n2nc(C)cc2NC(=O)c2ccccc2SC)[nH]c1=O`, the inhibition is 100% (active).

For `O=C(NCC1CC1)N1Cc2ccccc2C(c2ccccc2)C1` (stereo unspecified), the inhibition was 8.6% (inactive).

For `O=C1Nc2ncccc2Oc2cc(F)cc(O)c21`, the inhibition is 81.3% (active).

For `CC(C)N(CC(=O)N(CCc1c[nH]c2ccccc12)Cc1ccc(C(C)(C)C)cc1)CC(O)COCc1ccco1` (stereo unspecified), the inhibition is 53.8% (active).

`CCCCc1ccc(NC(=O)/C=C/c2cnn(C)c2C)cc1`: the inhibition is 93.3% (active).

Consider `NC(=O)C1CCN(C(=O)c2ccc(-c3cccc(Cl)c3Cl)o2)CC1`, for which the inhibition was 57.6% (active).

As for `CCCCOc1ccc(C(=O)Nc2cc(C)nn2-c2nc(CCC)cc(=O)[nH]2)cc1`, the inhibition is 101% (active).

`Cc1ccc(-c2noc(-c3ccc(Br)o3)n2)cc1`: the inhibition is 55.7% (active).

Consider `Clc1ccc(-c2noc(CN3CCN(c4ncnc5ccccc45)CC3)n2)cc1`, for which the inhibition was 71.1% (active).

Consider `CCC(C)(C)c1ccc(Oc2ccc(N)cc2)cc1`, for which the inhibition was 21.9% (inactive).

As to `O=c1ccc2ccc(OS(=O)(=O)c3cccs3)cc2o1`, the inhibition is 90.5% (active).

Consider `CC(C)c1nc(CNC(=O)c2cc(COc3c(F)cccc3F)on2)cs1`, for which the inhibition is 23.3% (inactive).

Consider `COCC(=O)N1CCC(C(=O)Nc2cccc(-c3cccc(Cl)c3)c2)CC1`, for which the inhibition entry was “inactive”.

On to `CC1CCCCC1Nc1ccc2nnc(C(F)(F)F)n2n1` (stereo unspecified), for which the inhibition is 22.4% (inactive).

For `Cc1nc(-c2cc(Br)cs2)sc1C(=O)O`, the inhibition was 19.5% (inactive).

Take `O=C1C(=Cc2ccc(Br)s2)CCc2ccccc21`: the inhibition was 0.54% (inactive).

For the molecule `c1nc(Nc2ccc3c(c2)OCCO3)c2c3c(sc2n1)CCCC3`, the inhibition was -26.9% (inactive).

In the case of `CN(C)C(=O)CSc1nnc(-c2ccc(Br)cc2)o1`, the inhibition was 78.2% (active).

Regarding `COc1ccc(C)cc1-c1csc(NC(=O)C(C)C)n1`, the inhibition is 11.6% (inactive).

For the molecule `CCc1ccc(CN(C)Cc2nc(Cc3ccccc3F)no2)cc1`, the inhibition was 71% (active).

Take `FC(F)(F)C1CCCN(c2nsc3ccccc23)C1` (stereo unspecified): the inhibition is 101% (active).

As for `CCC(=NNC(=O)c1ccc(F)cc1)c1cc(Cl)cc(Cl)c1O`, the inhibition was 53.1% (active).

Turning to `Brc1cccc(OCCN2CCc3ccccc3C2)c1`, the inhibition was 38.6% (inactive).

Regarding `CCc1cc(=O)[nH]c(-n2nc(C)cc2NC(=O)C(C)C)n1`, the inhibition is 101% (active).

In the case of `CCc1c(C)nc(-n2nc(C)cc2NC(=O)c2ccc(C(F)(F)F)cc2)[nH]c1=O`, the inhibition is 101% (active).

Consider `N#CSc1ccc(NS(=O)(=O)c2ccc(Cl)cc2)c(Cl)c1`, for which the inhibition was 79.8% (active).

Regarding `COC(=O)c1sccc1S(=O)(=O)Nc1cc(C)ccc1OC`, the inhibition is 54.2% (active).

Consider `CCCc1cc(=O)[nH]c(-n2nc(C)cc2NC(=O)C(CC)c2ccccc2)n1` (stereo unspecified), for which the inhibition is 102% (active).

On to `COc1ccc(C(=O)C=Cc2ccccc2Br)c(OC)c1`, for which the inhibition is 23.5% (inactive).

On to `CCOC(=O)C(C#N)=Cc1cn(CCC#N)nc1-c1ccc(Br)cc1`, for which the inhibition is -13.1% (inactive).

Regarding `CN(Cc1ccoc1)C(=O)c1cn(Cc2cccc(C(F)(F)F)c2)nn1`, the inhibition is 14.9% (inactive).

On to `N#Cc1nc(-c2ccc(COc3ccc(Cl)cc3)o2)oc1NCC1CCCO1` (stereo unspecified), for which the inhibition is 46.9% (inactive).

On to `CCCc1nc(C(=O)N2CCOC(c3ccc(Cl)cc3)C2)cs1` (stereo unspecified), for which the inhibition is 28.4% (inactive).

`COc1cc(C)ccc1OCCCOc1ccc([N+](=O)[O-])cc1`: the inhibition is 41.8% (inactive).

In the case of `O=P(Nc1cccc(F)c1)(Oc1ccccc1F)Oc1ccccc1F`, the inhibition was 22% (inactive).

As to `N#Cc1cccc(OCCN2CCCc3cc(F)ccc32)c1`, the inhibition is 36.8% (inactive).

In the case of `CC(Sc1n[nH]c(-c2cccs2)n1)c1ccc(F)cc1F` (stereo unspecified), the inhibition was 10.1% (inactive).

Take `CC(NCc1cn[nH]c1-c1ccc(-c2ccccc2)cc1)c1ccc(F)cc1` (stereo unspecified): the inhibition was 83.9% (active).

In the case of `CN(Cc1csc(-c2cccs2)n1)c1ccc(-c2nccn2C)nn1`, the inhibition was 68.3% (active).

Take `O=C(Nc1ccc(Cl)cc1)c1c(Cl)nsc1Cl`: the inhibition was 68.1% (active).

For the molecule `Cc1[nH]ncc1CCCNC(=O)Nc1ccc(Cl)c(Cl)c1`, the inhibition was -9.82% (inactive).
